Test systems include NCI-H23 lung; NCI-H226 lung; NCI-H322M lung; HOP-62 NSCLC; NCI-H460 lung; HOP-92 NSCLC; NCI-H522 lung; A549/ATCC NSCLC; 786-0 renal; COLO 205 colon; DU-145 prostate; K-562 leukemia; MALME-3M melanoma; MDA-MB-231 breast; RXF 393 renal; SF-268 CNS; SF-295 CNS; SF-539 CNS; UACC-257 melanoma; M14 melanoma.
Holding throughout (assay): NCI-60 one-dose screen, 48 h (100 = growth as untreated, 0 = no growth, -100 = all killed)
Settings in all cases: 10 µM unless noted

Molecules are shown by their SMILES. Compounds without any hit were thinned out: in the full panel of roughly 83,000, 20% have a hit.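 Activity criterion: percent growth below 10, measured after cells in 96-well plates were exposed to a single compound concentration for 48 hours.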 Unmarked numbers belong to inactive results. The source made the active and inactive calls.

With `COc1ccc(C(=O)c2cc(F)c(F)c(OC)c2F)cc1OC(=O)CCl`, the growth with NCI-H23 lung is 58.3%; in the assay on NCI-H226 lung, 105%; in the assay with NCI-H322M lung, 75.8%; in the assay on HOP-62 NSCLC, 39%; in the assay on NCI-H460 lung, 20.5%; with HOP-92 NSCLC it was 52.9%. Also, the growth was 30.6% in the assay with NCI-H522 lung; 53.8% in the assay with A549/ATCC NSCLC; 89.6% in the assay with 786-0 renal; 108% in the assay with COLO 205 colon; 57.2% with DU-145 prostate; 15.7% with K-562 leukemia. For the same compound, the growth in the assay with MALME-3M melanoma was 57%; in the assay on MDA-MB-231 breast, 48.8%; in the assay on RXF 393 renal it was 69.7%; in the assay with SF-268 CNS, 58.7%; in the assay on SF-295 CNS, 85.2%; with SF-539 CNS, 25.6%. Besides, the growth is 72% with UACC-257 melanoma and -3.12% (active) in the assay with M14 melanoma.
Turning to `CN(C)CCCn1c2c(c3cc(-c4cccc(S(N)(=O)=O)c4)ccc3c1=O)C(=O)c1ccccc1-2`, the growth in the assay with NCI-H23 lung is 57.4%; with NCI-H226 lung it was 77.8%; in the assay with NCI-H322M lung, 77.3%; in the assay on HOP-62 NSCLC, 53.1%; with NCI-H460 lung, 14.1%; with HOP-92 NSCLC, 104%. The growth with NCI-H522 lung was 44.9%; in the assay on A549/ATCC NSCLC, 64.7%; in the assay on 786-0 renal, 30.6%; with COLO 205 colon it was 59.1%; in the assay on DU-145 prostate, 67.9%; in the assay with K-562 leukemia, 33.1%. The growth in the assay with MALME-3M melanoma is 67.1%; with MDA-MB-231 breast, 94.4%; in the assay on RXF 393 renal it was 85.1%; in the assay on SF-268 CNS it was 51.6%; with SF-295 CNS it was 50.6%; in the assay with SF-539 CNS, 80.9%. In addition, the growth was 97.4% with UACC-257 melanoma and 62.7% in the assay on M14 melanoma.
With `Cc1ccc2nc3nc4ccc[nH]c4cc3c2c1`, the growth in the assay with NCI-H23 lung was 65.1%; in the assay with NCI-H226 lung it was 78.4%; with NCI-H322M lung, 72.5%; in the assay with HOP-62 NSCLC it was 76.4%; in the assay on NCI-H460 lung, 53.8%; in the assay with HOP-92 NSCLC, 121%. Besides, the growth was 90.1% in the assay on NCI-H522 lung; 97.6% in the assay on A549/ATCC NSCLC; 108% in the assay with 786-0 renal; 82.1% in the assay on COLO 205 colon; 108% in the assay with DU-145 prostate; 111% in the assay on K-562 leukemia. Moreover, the growth was 101% in the assay on MALME-3M melanoma; 70.3% with MDA-MB-231 breast; 99.6% with RXF 393 renal; 94.1% in the assay with SF-268 CNS; 113% with SF-295 CNS; 83.5% with SF-539 CNS. The growth in the assay with UACC-257 melanoma is 119%; with M14 melanoma it was 110%.
Regarding `CCCCOc1nc2ccc(C)cc2cc1/C=C/C(=O)/C=C/c1ccc2c(c1)OCO2`, the growth with NCI-H23 lung was 82.4%; with NCI-H226 lung, 96.3%; with NCI-H322M lung, 88%; with HOP-62 NSCLC it was 112%; in the assay on NCI-H460 lung, 103%; in the assay with HOP-92 NSCLC, 80.6%. Moreover, the growth in the assay on NCI-H522 lung is 60.6%; in the assay on A549/ATCC NSCLC, 78.3%; in the assay on 786-0 renal, 97.9%; in the assay on COLO 205 colon it was 123%; in the assay on DU-145 prostate, 82.8%; in the assay with K-562 leukemia it was 69.1%. The growth is 106% in the assay with MALME-3M melanoma; 92.8% in the assay on MDA-MB-231 breast; 108% in the assay with RXF 393 renal; 75.4% with SF-268 CNS; 105% in the assay with SF-295 CNS; 109% in the assay on SF-539 CNS. Besides, the growth in the assay on UACC-257 melanoma was 73.3%; in the assay with M14 melanoma, 52.4%.
Turning to `Cn1c2ccccc2c2c(OC(=O)c3ccccc3)c3c(nc21)-c1ccccc1C3`, the growth in the assay with NCI-H23 lung was 86.1%; in the assay with NCI-H226 lung it was 100%; with NCI-H322M lung, 92.9%; in the assay on HOP-62 NSCLC, 73.1%; in the assay on NCI-H460 lung it was 105%; in the assay on HOP-92 NSCLC it was 91.5%. Besides, the growth in the assay on NCI-H522 lung is 58.2%; in the assay on A549/ATCC NSCLC it was 93.1%; in the assay on 786-0 renal it was 96.9%; in the assay with COLO 205 colon it was 121%; with DU-145 prostate, 104%; in the assay on K-562 leukemia, 104%. The growth in the assay on MALME-3M melanoma was 104%; in the assay with MDA-MB-231 breast, 85.6%; in the assay on RXF 393 renal, 109%; in the assay on SF-268 CNS, 96.4%; in the assay on SF-295 CNS, 100%; in the assay with SF-539 CNS, 102%. The growth is 95.7% in the assay with UACC-257 melanoma and 93.8% with M14 melanoma.
For the compound `O=C(O)COc1ccc2c(=O)c3sc4c(=O)c5ccccc5c(=O)c4c3c(=O)c2c1`, the growth in the assay on NCI-H23 lung is -39.6% (active); in the assay with NCI-H226 lung, 28.6%; in the assay with NCI-H322M lung, -96.5% (active); in the assay on HOP-62 NSCLC, -81.1% (active); with NCI-H460 lung it was -63.2% (active); with HOP-92 NSCLC it was 104%. Moreover, the growth in the assay with NCI-H522 lung was 10.9%; in the assay on A549/ATCC NSCLC, -44.8% (active); in the assay on 786-0 renal, 70.9%; with COLO 205 colon, -46.2% (active); in the assay on DU-145 prostate, -89.6% (active); in the assay on K-562 leukemia it was 24.9%. Also, the growth in the assay with MALME-3M melanoma was -75.4% (active); in the assay with MDA-MB-231 breast, 45.2%; in the assay on RXF 393 renal it was 49.3%; in the assay on SF-268 CNS, 44.7%; with SF-295 CNS it was -97% (active); in the assay on SF-539 CNS, -45.7% (active). The growth with UACC-257 melanoma is -3.61% (active); in the assay with M14 melanoma, -95.6% (active).
`COc1ccc(/C=C/C(=O)Nc2ncnc3nc[nH]c23)cc1`: the growth is 97.7% in the assay on NCI-H23 lung; 104% in the assay on NCI-H226 lung; 101% with NCI-H322M lung; 109% in the assay on HOP-62 NSCLC; 99.2% in the assay on NCI-H460 lung; 106% in the assay on HOP-92 NSCLC. Also, the growth is 81.1% in the assay on NCI-H522 lung; 92.9% in the assay on A549/ATCC NSCLC; 95.6% with 786-0 renal; 115% in the assay with COLO 205 colon; 92.1% with DU-145 prostate; 81.2% in the assay on K-562 leukemia. Moreover, the growth with MALME-3M melanoma was 96.4%; in the assay on MDA-MB-231 breast it was 109%; in the assay on RXF 393 renal, 95.4%; in the assay on SF-268 CNS, 93.5%; with SF-295 CNS it was 107%; with SF-539 CNS, 100%. Moreover, the growth was 100% in the assay with UACC-257 melanoma and 87.8% in the assay on M14 melanoma.
With `CC(=O)Oc1ccc(O)cc1`, the growth in the assay on NCI-H23 lung is 95.2%; in the assay on NCI-H226 lung, 106%; in the assay on NCI-H322M lung, 97.2%; in the assay with HOP-62 NSCLC, 113%; in the assay with NCI-H460 lung, 108%; in the assay on HOP-92 NSCLC it was 98.3%. For the same compound, the growth in the assay with NCI-H522 lung is 33.3%; in the assay with A549/ATCC NSCLC it was 91.6%; in the assay with 786-0 renal it was 110%; with COLO 205 colon it was 120%; in the assay with DU-145 prostate, 102%; in the assay on K-562 leukemia it was 96.7%. Further, the growth in the assay with MALME-3M melanoma is 102%; in the assay with MDA-MB-231 breast it was 95.4%; in the assay with RXF 393 renal, 115%; in the assay with SF-268 CNS, 98.8%; with SF-295 CNS, 101%; in the assay on SF-539 CNS it was 101%. For the same compound, the growth in the assay with UACC-257 melanoma is 83%; in the assay with M14 melanoma, 98.3%.

Source of the values: PubChem BioAssay (NCI).
